Compounds with a hit are over-represented: about 1.5% of the library has one in this group of screens.
AID504770: growth inhibitors of E. coli YBA685 in a screen for V. cholerae RctB (chromosome II replication) inhibitors. E. coli YBA685 rctB-dependent plasmid, OD600 growth, 3 h; active compounds read low. 130,000 tested, 0.27% active. z-score (test concentration not listed); in the data active = z-score below about -2, passing the limit was not always enough
Mtb MbtI inh: MbtI salicylate synthase inhibition; P9WFX0; purified MbtI enzyme, fluorescence intensity read-out; inhibition, % (concentration not given with the values); 100,000 tested, 0.89% active; AID 493033; in the data active = inhibition mostly above about 56%, no sharp cut-off; inactive = mostly below about 77%
MenB inh: inhibitors of Mycobacterium tuberculosis MenB enzyme; P9WNP5; MenB enzyme assay, absorbance read-out; inhibition, % (test concentration not listed); 100,000 tested, 0.43% active; AID 540299; in the data active = inhibition above about 21%, passing the limit was not always enough
Target sequence (P9WNP5 whole entry, looked up): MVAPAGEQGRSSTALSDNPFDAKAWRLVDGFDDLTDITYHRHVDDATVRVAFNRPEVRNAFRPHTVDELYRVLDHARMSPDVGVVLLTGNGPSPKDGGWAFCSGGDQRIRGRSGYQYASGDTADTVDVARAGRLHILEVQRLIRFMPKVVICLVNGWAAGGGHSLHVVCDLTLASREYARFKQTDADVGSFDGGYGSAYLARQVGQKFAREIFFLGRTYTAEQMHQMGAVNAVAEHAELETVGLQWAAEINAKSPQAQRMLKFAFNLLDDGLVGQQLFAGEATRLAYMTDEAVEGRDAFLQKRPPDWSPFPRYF
PV pol inh: inhibitors of poliovirus RNA polymerase binding and polymerization; P03300; poliovirus polymerase elongation, fluorescence polarization; active compounds read low; % elongation, % (compound at 16.7 µg/mL); 150,000 tested, 0.66% active; AID 588519; in the data active = % elongation below about 90%
* marks the source's active call; other numbers are inactive results; / = not tested or not shown.

SMILES	AID504770	Mtb MbtI inh	MenB inh	PV pol inh
NC(=O)Cn1cnc2sc3c(c2c1=O)CCC3	-0.25	/	-24.3	90.0*
CCOC(=O)c1sc(N(C)C(C)=O)nc1C	0.8	19.3	38.8*	99.0
CCN(CC)Cc1nc2sc(C)c(C)c2c(=S)[nH]1	-0.6	79.5*	-73.5	101.0
O=C(Cn1c(=O)c(CNc2ccccc2)cc2cc3c(cc21)OCCO3)Nc1ccccc1Cl	/	/	/	51.0*
CCS(=O)(=O)c1ccc2oc(=O)c(/C=C(\O)C(C)(C)C)nc2c1	-0.65	9.7	55.3*	100.0
O=C(Nc1nc(-c2ccc3c(c2)OCCO3)cs1)c1ccccc1	0.05	/	/	/
NNc1nc(-c2ccccc2)c2ccccc2n1	1.25	/	/	/
Cc1ccc(C2=Nn3c(nnc3C3CCCCC3)SC2C)cc1 (stereo not given)	0.9	50.1	-24.5	96.0
O=c1[nH]nc(SCCS(=O)(=O)c2ccc(F)cc2)n1C1Cc2ccccc2C1	-0.15	/	/	/
COc1ccc(Cn2c(C)c(CNCc3cccs3)c(C(=O)O)c2C)cc1	-1.05	2.7	-23.6	99.0
O=C(CSc1cccc[n+]1[O-])c1cccs1	-0.65	97.7*	/	100.0
O=C(O)CSC1=NC2CCCCC2N1 (stereo not given)	-0.55	2.8	32.5*	99.0
Cc1ccc(S(=O)(=O)N(C)c2c(C)ccc(S(=O)(=O)n3nc(C)cc3C)c2C)cc1	0.2	-4.5	38.8*	101.0
O=S(=O)(NCc1csc(-c2cccs2)n1)c1cccc2cccnc12	1.05	/	/	/
CC(C)CCn1c(O)c(N=NC(N)=O)c2ccccc21	-1	1.8	0.9	106.0
c1ccc(-c2nnc3n2N=C(c2cccs2)CS3)cc1	0	-9.6	-4.0	105.0
CCC(=O)Nc1nc2c(s1)CSc1ccccc1-2	-0.5	95.8*	-11.3	100.0
Cc1cc(C)c(/C=N/NC(N)=O)c(C)c1/C=N/NC(N)=O	-3.25*	-13.9	2.3	102.0
O=C(Nc1ccc(N2CCOCC2)cc1)C1=NCCN1	-0.55	-6.8	-18.1	63.0*
CCc1ccc(NC(=O)Nc2cn(C)c(=O)c3ccccc23)cc1	/	/	/	70.0*
CC1=NN(c2cccc(C(=O)O)c2)C(=O)/C1=C/c1ccc(-c2cccc(Cl)c2C)o1	-0.45	37.8	-16.8	90.0*
CCOCCCNC1CC(C)CC(C)(C)C1 (stereo not given)	-2.2*	-17.1	-14.1	101.0
O=C(CC1C(=O)Sc2[nH]c(=O)sc21)c1ccc(F)cc1 (stereo not given)	-0.25	84.8*	59.1*	55.0
COc1cccc(N2C(=O)CC(Sc3nnc(C)s3)C2=O)c1 (stereo not given)	-0.75	100.2*	8.6	101.0
C=CCN1C(=O)/C(=C\c2ccc(O)c(OC)c2)C(=O)NC1=S	-0.9	35.0	-71.9	102.0
SMILES	AID504770	Mtb MbtI inh	MenB inh	PV pol inh
Oc1ccc(-c2nc3ccccc3s2)cc1	-2.3*	102.9	4.5	/
COC(=O)c1cc(NC(=S)NN2CCOCC2)cc(C(=O)OC)c1	0.6	3.9	44.6*	99.0
CCN1CCN(S(=O)(=O)c2ccccc2)CC1	-0.4	-7.8	-11.3	98.0
CCOC(=O)c1nn(-c2ccc(OC)cc2)c(=O)c(C#N)c1C	-0.75	-11.6	/	/
CCOc1ccc(N2C(=O)CC(NCCNC(=O)c3ccc(Cl)cc3)C2=O)cc1 (stereo not given)	0.85	4.8	26.9*	102.0
Cc1cc2[nH]c(=O)c(=O)[nH]c2cc1S(=O)(=O)N1CCCCC1	-2.55*	38.8	-14.3	102.0
CCC(=O)Nc1cc2c3c(c1)C(C)C(=O)N3CCC2 (stereo not given)	-0.9	-0.3	-14.0	104.0
CC1(C)CC(=O)C(C(=N)Cc2ccccc2)=C(O)C1	-1	-4.0	/	100.0
CCCCc1nc2c(c(=O)[nH]1)C(C)(C)Cc1ccccc1-2	-0.5	-27.4	-3.2	102.0
Cc1noc(C)c1CSc1ccccc1C(=O)NC(C)c1ccc(-n2ccnc2)cc1 (stereo not given)	-0.25	99.2*	4.8	98.0
CCc1c(C)sc(NC(=O)/C=C/c2cccs2)c1C(=O)OC	-1	-17.9	-42.3	100.0
N#Cc1ccc(CSc2nc3ccccc3c(=O)[nH]2)cc1	-0.1	53.4*	-13.7	99.0
O=c1/c(=C\c2ccccc2)sc2nc3ccccc3n12	-0.4	29.0	/	97.0
CC1=NN(c2ccccc2)C(=O)/C1=C/c1ccc(-c2ccccc2)o1	0.85	1.1	7.2	99.0
CCn1c(=S)sc2nc(C)sc21	-0.4	101.0*	9.0	101.0
O=C(COC(=O)c1ccc(Cl)s1)c1ccc2[nH]c(=O)[nH]c2c1	0.4	5.2	-12.4	79.0*
N#CC1=C2SCN(C3CCCCC3)CN2C(=O)CC1c1ccc(F)cc1 (stereo not given)	/	/	/	84.0*
CCn1c(N)c(C(=O)NCC2CCCO2)sc1=S (stereo not given)	0.05	81.8*	-19.4	96.0
O=C(O)c1cn(-c2ccc(F)cc2)c2cc(N3CCNCC3)c(F)cc2c1=O	-3.55*	1.9	-4.4	99.0
Cc1ccc(C(=O)NC2(O)C(=O)c3ccccc3C2=O)cn1	-0.6	/	/	/
O=C1C2SCCN2C(=S)N1c1cccc(C(F)(F)F)c1 (stereo not given)	-0.8	70.5*	2.4	100.0
CC(=O)n1c(=S)[nH]c2ccccc21	0.1	101.3*	8.9	99.0
CC(=O)N1CCN(c2ccc(N)cc2)CC1	1.85	/	29.8*	103.0
N=C1S/C(=C\c2ccc(-c3ccccc3F)o2)C(=O)N1c1ccc2c(c1)OCO2	0.4	-26.1	-11.2	99.0
C[C@H]1COc2c(N3CCN(C)CC3)c(F)cc3c(=O)c(C(=O)O)cn1c23	-4.4*	-50.9	-7.5	102.0
SMILES	AID504770	Mtb MbtI inh	MenB inh	PV pol inh
CC1(C)CCCC2=C1CC(C(=O)O)C(C(=O)O)C2 (stereo not given)	0.55	-2.2	3.7	98.0
CC(OC(=O)c1ccccc1NCc1ccco1)C(=O)Nc1ccc(Cl)cn1 (stereo not given)	0	100.1	-17.8	101.0
C=Cc1ccc2c(ccn2C(C)=O)c1	0.15	2.8	20.3	101.0
O=C(CCC(=O)c1ccc2c(c1)OCCO2)OCc1ncc(-c2ccccc2)o1	0	-1.3	5.5	104.0
C=C(C)CNC(=S)Nc1cc(Cl)ccc1Sc1nncn1C	-0.75	79.2*	-15.1	91.0
C=CCN(CC=C)C(=O)c1csc(Nc2ccc(C)cc2)n1	-0.05	/	-12.6	102.0
O=C(Cn1ncc2c3ccccc3n(Cc3ccccc3)c2c1=O)Nc1ccc(F)cc1	1.95	/	/	/
O=C(CSc1nnc(-c2ccoc2)c(-c2ccoc2)n1)c1ccc(-c2ccccc2)cc1	0.15	61.3*	20.0	98.0
O=C(Nc1cccc(F)c1)[C@H](Cc1ccccc1)N1Cc2ccccc2C1=O	-0.55	-8.8	-20.4	100.0
CCOC(=O)C(Nc1cccc(F)c1)c1ccccc1 (stereo not given)	0.1	-6.7	/	/
CC(C)c1cc[nH]c1-c1ccccc1	-0.5	/	-16.2	140.0
S=C(SCc1ncon1)N1CCOCC1	-0.75	92.2*	-4.9	96.0
N#Cc1c(NC(=O)/C=C/c2cccs2)sc2c1CCC2	-0.45	/	/	/
COc1ccc(C(=O)CSc2nnc(-c3ccco3)c(-c3ccco3)n2)cc1	0.75	54.3	29.9*	98.0
Cc1ccc(N2NC(=O)CC2=O)cc1C	-0.45	/	12.8	92.0
CC(O)c1nc2ccccc2s1 (stereo not given)	-0.55	8.7	-22.6	100.0
Cc1nn(-c2ccccc2)c(OC(=O)C(C)C)c1S(=O)(=O)c1ccccc1	2	14.8	14.8	102.0
COc1cccc(OC)c1C(=O)NC(C)(C)CC(C)(C)C	-0.2	/	/	/
CC(OC(=O)c1cc(S(=O)(=O)N(C)C)ccc1N1CCCC1)C(=O)N1CCc2ccccc21 (stereo not given)	-2.95*	0.4	-2.2	103.0
COc1cccc(N2CCN(C(=O)CCCn3sc4ccccc4c3=O)CC2)c1	-0.8	96.8*	-40.1	99.0

Source: PubChem
